# High-throughput results deposited in PubChem by several laboratories.
# NCOA3 inh = inhibitors of human steroid receptor coactivator 3 (SRC3). inhibition, % at 3.6 µM. hit rate 0.17% among 360,000. HEK293 GAL4-SRC3 luciferase reporter, luminescence;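 active means inhibition above a per-campaign cutoff, the mean of all compounds plus 3 SD, cut at about 60% in these data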;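 further: 0% = DMSO-treated cells and 100% = gossypol-treated cells at 36 µM; higher means less SRC3-driven luciferase light from the GAL4 reporter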
# Shn3 inh set2 = inhibitors of Schnurri-3 3'UTR reporter in osteoblasts | Clone20 osteoblast Shn3 3'UTR firefly luciferase, 24 h | inhibition, % at 12.5 µM | hit rate 0.52% among 360,000 | AID 588674;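 active means mean inhibition of at least 75% with every replicate also reaching 75%; inconclusive means mean inhibition at least 75% but some replicate below; inactive means mean inhibition below 75%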;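 further: 0% = median of neutral control wells and 100% = pilot-screen positive control compound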
# NCOA1 inh = inhibits human SRC1 coactivator; Q15788; HEK293 GAL4-SRC1 luciferase reporter, luminescence; inhibition, % at 3.6 µM; hit rate 0.12% among 360,000; AID 588354;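 active means inhibition above the campaign mean plus 3 SD, with each screening campaign given its own cutoff, cut at about 60% in these data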;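 further: 0% = DMSO treated cells and 100% = gossypol at 36 µM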
# Target sequence (Q15788 whole entry, looked up, the tested form may be a part): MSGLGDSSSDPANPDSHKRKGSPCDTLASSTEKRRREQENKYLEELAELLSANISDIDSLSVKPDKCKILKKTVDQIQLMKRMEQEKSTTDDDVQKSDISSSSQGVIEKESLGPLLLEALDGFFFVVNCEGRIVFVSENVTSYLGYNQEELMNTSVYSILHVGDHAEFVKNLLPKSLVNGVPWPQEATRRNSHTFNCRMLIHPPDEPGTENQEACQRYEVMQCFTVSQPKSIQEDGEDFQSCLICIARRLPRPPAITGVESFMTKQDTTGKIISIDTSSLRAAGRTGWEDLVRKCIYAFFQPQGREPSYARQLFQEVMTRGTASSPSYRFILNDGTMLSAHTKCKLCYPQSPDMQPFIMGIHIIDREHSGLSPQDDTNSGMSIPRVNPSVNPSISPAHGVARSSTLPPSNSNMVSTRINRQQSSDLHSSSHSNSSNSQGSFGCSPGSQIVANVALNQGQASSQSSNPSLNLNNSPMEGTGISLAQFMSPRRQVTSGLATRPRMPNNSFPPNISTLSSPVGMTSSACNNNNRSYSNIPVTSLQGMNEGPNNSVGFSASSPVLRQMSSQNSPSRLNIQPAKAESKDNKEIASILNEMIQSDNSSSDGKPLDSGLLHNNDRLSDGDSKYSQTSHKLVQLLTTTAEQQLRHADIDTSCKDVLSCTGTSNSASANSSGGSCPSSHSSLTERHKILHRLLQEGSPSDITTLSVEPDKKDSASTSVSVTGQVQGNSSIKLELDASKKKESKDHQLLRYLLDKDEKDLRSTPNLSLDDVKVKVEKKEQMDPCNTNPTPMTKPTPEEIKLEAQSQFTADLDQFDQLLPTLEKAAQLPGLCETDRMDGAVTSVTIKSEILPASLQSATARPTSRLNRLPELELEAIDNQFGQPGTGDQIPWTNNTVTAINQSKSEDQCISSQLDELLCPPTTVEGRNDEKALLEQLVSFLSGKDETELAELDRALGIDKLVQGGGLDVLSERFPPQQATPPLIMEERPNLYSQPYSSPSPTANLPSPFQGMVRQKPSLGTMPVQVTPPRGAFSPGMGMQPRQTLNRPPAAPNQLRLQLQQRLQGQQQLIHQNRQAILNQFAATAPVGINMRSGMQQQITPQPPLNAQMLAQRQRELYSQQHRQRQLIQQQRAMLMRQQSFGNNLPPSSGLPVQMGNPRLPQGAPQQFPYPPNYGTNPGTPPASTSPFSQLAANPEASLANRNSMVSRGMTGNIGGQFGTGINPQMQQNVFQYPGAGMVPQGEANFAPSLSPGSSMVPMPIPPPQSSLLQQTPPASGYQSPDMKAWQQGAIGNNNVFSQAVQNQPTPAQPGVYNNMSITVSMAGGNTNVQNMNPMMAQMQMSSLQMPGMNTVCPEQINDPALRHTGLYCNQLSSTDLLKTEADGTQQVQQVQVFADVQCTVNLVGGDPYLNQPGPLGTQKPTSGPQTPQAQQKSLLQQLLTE
# SRC2 inh = inhibits human steroid receptor coactivator 2 | inhibition, % at 9 µM | AID 651957 | HEK293 GAL4-SRC2 luciferase reporter, luminescence | hit rate 0.17% among 370,000;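 active means inhibition above the mean inhibition of all tested compounds plus 3 SD, set per campaign, cut at about 52% in these data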;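 further: 0% = DMSO treated cells and 100% = cells given Gossypol at 36 µM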
# NR5A2 inv ag = inverse agonists of human LRH-1 (NR5A2); hit rate 0.13% among 360,000; AID 602396; HEK293T StAR-luciferase reporter, LRH-1 transfected, 24 h; inhibition, % at 3.6 µM; O00482;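 active means inhibition above the mean inhibition of all tested compounds plus 3 SD, cut at about 73% in these data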;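 further: 0% = DMSO wells and 100% = reporter-only cells lacking LRH-1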
# EBV LMP1 NFkB = Epstein-Barr LMP1 NF-kappaB reporter inhibition. LMP1-induced NF-kappaB luciferase reporter cells, luminescence. inhibition, % at 12.5 µM. hit rate 0.69% among 350,000; in the data active means inhibition above about 41%; inconclusive means no clear call, values can overlap the other calls;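 further: 0% = neutral control wells and 100% = reference inhibitor control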
# Numbers without * were called inactive; ? = inconclusive; . = no result given; ! = not active in a repeat. Shown are actives, neighbours in structure and some others; about 1.2% of the full set was active somewhere.
SMILES,NCOA3 inh,Shn3 inh set2,NCOA1 inh,SRC2 inh,NR5A2 inv ag,EBV LMP1 NFkB
COCCNC(=S)N(CCc1c(C)[nH]c2ccc(OC)cc12)Cc1cccnc1,-1.3,-4.0,19.6,-49.3,22.1,42.0*
O=C(O)c1ccc2c(c1Nc1ccccc1)C(=O)c1ccccc1C2=O,2.5,9.7,3.1,-4.7,8.9,42.5*
O=C(Cc1ccc(Cl)cc1)NCCc1c[nH]c2ccccc12,-5.7,1.0,5.4,-22.0,-1.2,0.7
CCc1ccc2c(c1)CCCN2C(=O)c1ccccc1C(=O)O,-2.8,87.6*,-28.6,9.0,10.3,-2.4
O=C1Nc2cc(C(=O)NCCCN3CCCC3)ccc2S/C1=C/c1ccccc1F,17.1,-1.9,-3.6,-6.9,1.7,-12.1
Cc1cccc(Nc2nc(NCc3ccco3)c3ccccc3n2)c1,17.6,88.4*,-7.8,34.9,-5.4,?
N=c1c2c(n(Cc3ccc(Cl)c(Cl)c3)c3c1CCC3)CCCC2,67.7*,78.6,62.9*,-45.8,95.7*,6.1
Cc1cc(-c2n[nH]c(=S)n2N=Cc2ccc(-c3ccccc3)cc2)n[nH]1,.,.,.,-18.4,.,.
COCc1[nH]nc2c1C(c1ccc3c(c1)OCO3)N(Cc1ccccc1)C2=O (stereo unspecified),.,.,.,-6.9,.,.
Cc1ccc(-c2cc(-c3nnc(SCC(=O)N4c5ccccc5Sc5ccccc54)n3N)[nH]n2)cc1,.,.,.,-16.7,.,.
CN1/C(=C/C(=O)c2nc(S(C)(=O)=O)ncc2Cl)C(C)(C)c2ccccc21,-82.8,95.6*,-41.2,.,-8.0,59.6*
O=S(=O)(c1ccc(NC(=S)NCc2cccnc2)cc1)N1CCCCC1,46.3,37.7,66.7*,48.0,73.4*,-39.3
CCN(CC)c1ccc2nc3ccc(N)cc3[n+](-c3ccccc3)c2c1,66.7*,90.3*,51.5,24.9,86.6*,53.0*
CCn1c2ccccc2c2cc(/C=N/NC(=O)c3ccccc3)ccc21,-56.8,-3.6,-39.3,-78.4,-43.1,78.8*
O=C(NCCCN1CCCCC1)c1ccc2c(c1)NC(=O)c1ccccc1S2,28.3,-1.5,2.1,-17.6,6.0,57.2*
Cc1ccccc1CS(=O)(=O)c1ncc(Cl)c(C(=O)Nc2ccc(F)cc2)n1,-5.1,94.6*,-51.1,37.9,-0.7,52.1*
NC(N)=NC(=O)c1nc(Cl)c(N2CCCCCC2)nc1N,-71.6,-96.2,-33.4,-37.1,-37.1,74.0*
Cc1ccc(S(=O)(=O)N2CCN(C(=O)COC(=O)COc3ccc(Cl)cc3)CC2)c(C)c1,12.1,-17.9,-7.0,10.6,-12.2,58.3*
CCCC(=O)N(Cc1cc(=O)[nH]c2ccccc12)c1ccc(C)cc1C,-14.1,8.1,10.8,6.0,2.8,-0.1
CC(C)CN1CN2Cc3cc(F)ccc3C2CS1(=O)=O (stereo unspecified),.,.,.,7.0,.,.
CS(=O)(=O)N(Cc1ccc(Cl)cc1)c1ccc(C(=O)NCc2ccccn2)cc1,-1.3,5.9,-2.1,-10.4,-5.9,-7.6
CCCCCCn1cc(CN2CC=CS2(=O)=O)nn1,.,.,.,-16.5,.,.
CN1CCN(c2ccc(NC(=O)c3ccco3)cc2Cl)CC1,-73.6,-42.0,-120.9,-63.9,-104.4,59.8*
COc1ccc(NS(=O)(=O)c2ccc(C(=O)N3CCCCCC3)cc2)cc1,16.0,82.4*,15.6,24.6,4.2,19.7
COc1ccc(N2CCN(CCCNC(=O)Cc3ccc(C(F)(F)F)cc3)CC2)cc1,.,.,.,-5.1,.,.
SMILES,NCOA3 inh,Shn3 inh set2,NCOA1 inh,SRC2 inh,NR5A2 inv ag,EBV LMP1 NFkB
Cc1ccccc1C(=O)n1ccc2ccc(-c3ccc4ccn(Cc5ccc(C#N)cc5)c4c3)cc21,.,.,.,-1.2,.,.
CC(C)N1CCc2c(sc(NC(=O)c3ccc4ccccc4c3)c2C(N)=O)C1,6.7,0.0,-15.4,-19.4,-7.8,7.9
COc1ccc(C(C(=O)NC2CCCCC2)N(C(=O)CCl)c2ccc(C)cc2)cc1 (stereo unspecified),56.3,3.5,26.8,37.9,-13.4,46.6*
COC(C(=O)C(O)C(C)O)C1Cc2cc3cc(OC4CC(OC5CC(O)C(O)C(C)O5)C(O)C(C)O4)c(C)c(O)c3c(O)c2C(=O)C1OC1CC(OC2CC(OC3CC(O)C(OC)C(C)O3)C(O)C(C)O2)C(O)C(C)O1 (stereo unspecified),85.9*,-99.2,74.5*,31.7,97.8*,79.8*
COc1ccc(S[C@]2(C(=O)N(C)C)CC(=O)N(S(=O)(=O)c3ccc(F)cc3)[C@@H]2c2ccc(OC)cc2)cc1,.,.,.,0.7,.,.
COc1ccc(-c2ncn(CCc3ccccc3OC)c2CC(C)C)cc1,.,.,.,-2.4,.,.
Cc1ccc2c(c1)C1CS(=O)(=O)N(Cc3ccccc3)C(=O)N1C2 (stereo unspecified),.,.,.,-14.1,.,.
COc1ccc(Oc2ccc3c(C(F)(F)F)cc(C(F)(F)F)nc3n2)cc1,8.5,5.3,2.7,12.7,-9.3,5.2
